What follows are sequences tested on VDR:RXRa (NR concentration 270 nM, RXRa partner concentration 90 nM) (assay: PBM binding z-score (relative to random genomic background probes); higher = stronger binding; sequences stand for … in GC…GCGATTGACAGCGTAGAATGAAGG).
Experimental: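 Protein-binding microarray (Agilent 4x180K custom design, double-stranded 60-nt probes: 5' GC cap, 34-nt variable region, 24-nt constant primer region; full probe sequence given). Purified or IVT nuclear receptor:RXRα heterodimers (3:1 NR:RXRα, mostly 270:90 nM) or homodimers were incubated for 1 h in PBS with 2% milk and no ligand, then detected with Alexa488 antibodies. Fluorescence from o1-orientation probes (~5 replicates averaged) was converted to z-scores against 500 random hg19 background probes. Variable regions are seed direct-repeat (DR0–DR5) sites, all their single-nucleotide variants and half-site ablations.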
ACTCGGAGGACAAATGTCAGAGCTACGCCAGTGA showed a PBM binding z-score of -0.292. With CGAACTAGGTCACAAGGACAGTGAAGAGGTTGGA the PBM binding z-score was 1.83. With CAACCTAGGTCACGAAAGGTCAAAGTCGAATGAC the PBM binding z-score was 7.15. With CGAACTAGGTCACCAGTACAGTGAAGAGGTTGGA the PBM binding z-score was 2.27. CCGAGTAGGTTCCGAGGGGGCATTCAGTGCGAAT gave a PBM binding z-score of 4.09. Sequence ATCGTAAGGTCGTGAGGTGAGTATACAGAAAGGC has a PBM binding z-score of 2.8. Sequence AGTCATAGTTCACTAGGTAACGTAAGATTCAGCT has a PBM binding z-score of 1.12. In the case of ACTAACAGGCCAAGGGTCACTCAAGATTAGTCCG, the PBM binding z-score is reported as 3.07. In the case of TAGCCTAGGTCAAGCGGGCCAGTATAGTGTCGGC, the PBM binding z-score is reported as 2.6. ATCTGTAGGTTATCGGGTCATTCAGTTTGCGCAT showed a PBM binding z-score of 5.17. Work on ACTAGTTGGTCAGCTGAGGTCACACAAAATTCGG yielded a PBM binding z-score of 4.79. In the case of CGTCCAAGGTCAAGGTGAGTGAAAGAGACTCGAA, the PBM binding z-score is reported as 4.01. CTATGTAGGTTAAGGGGGTGATTCAGTTTGAAAG gave a PBM binding z-score of 3.99. CCTACTGGGCCAATGTCATTGATCAGTCAAAGCA showed a PBM binding z-score of -0.366. In the case of TAGCCTAGGTCATGCGGGTCAGTATAGTGTCGGC, the PBM binding z-score is reported as 5.81. In the case of AGTCAAAGTTCACTAGGTTACGTAAGATTCAGCT, the PBM binding z-score is reported as 4.71. Work on CCGACTGGGGCAAAGGTTACGATACTCAGTACGA yielded a PBM binding z-score of 1.61. For CGAACTAGGTCACCAGGACAGGGAAGAGGTTGGA, the PBM binding z-score was 1.91. With CGAACTAGGTCACCAGGACAGTAAAGAGGTTGGA the PBM binding z-score was 2.05. CATACCGGGTCAGCTAGGCCAGAGTAGGGACGGC was tested, and the PBM binding z-score was 2.57. For CCGACGGGGGCAAGGTTACCATAACGCACAGCCA, the PBM binding z-score was 3.01. In the case of ATCGAAGGGTCGAAGGTGAGTATACCCACCCGAA, the PBM binding z-score is reported as 1.66. Sequence TAGCCTAGGTCATGGGCCAGTTTACCACGCGAAC has a PBM binding z-score of 2.61. For CCAACTAGGTCACCAGGACAGTGAAGAGGTTGGA, the PBM binding z-score was 1.99. For CCTACTGGGTCATTCAGAGGTCATTGATCATATG, the PBM binding z-score was 6.25. For CCAGACAGGTGAAAGGTCACTCAGTCTGGTACGC, the PBM binding z-score was 5.03. Work on CGTACTAGGTCACCAGGACAGTGAAGAGGTTGGA yielded a PBM binding z-score of 1.93. Sequence TTACGAAGGTGAAAGGTCGTTGATGCACGCCTTG has a PBM binding z-score of 3.25. Work on AGAATGAGGTTACACGTAGATCAGGGAAGAAAGT yielded a PBM binding z-score of 1.67. TCGAGTGGGTTACGGGGGCATTCAGGGATGAAGA showed a PBM binding z-score of 4.27. With CTATGTAGTTTAAGGGGGTCATTCAGTTTGAAAG the PBM binding z-score was 6.94. In the case of ATCGAACGGTCGACGAGGTGAGTATACACCGTTT, the PBM binding z-score is reported as 0.299. CCTACTGGGGCACGAAAGGTCATTGATTCAGTGA showed a PBM binding z-score of 4.61. Work on ATCGAAAGGTCGTGAAGTGAGTATACAGAAAGGC yielded a PBM binding z-score of 3.26. CGAACTAGGTCATCAGGACAGTGAAGAGGTTGGA showed a PBM binding z-score of 1.89. CAATCTAGGTCACGAAAGGTCAAAGTCGAATGAC was tested, and the PBM binding z-score was 6.99. For AATACAGGGTCATTAGGCCAGAGTAGGTACGAAT, the PBM binding z-score was 4.61. ATATGTAGGTTAGGGTCATACAGAAAGTAGGGAA showed a PBM binding z-score of 4.24. TAGCCTAGGTCATGCGGGCCAGTATAGTGTCGGC was tested, and the PBM binding z-score was 2.89. In the case of CTGTGTAGGTTAAGGGGGTCATTCAGTTTGAAAG, the PBM binding z-score is reported as 7.46.
